GLD-1 RNA inh = GLD-1-TGE RNA interaction inhibition (C. elegans); inhibition, % at 5.96 µM; actives 0.44% (n = 320,000); purified GLD-1 + fluorescein TGE RNA, fluorescence polarization; AID 2280; Q17339;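 active = percent inhibition above a per-plate cutoff, the plate mean of test compounds plus 3 SD, cut at about 30% in these data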
Mcl1-Bid inh = disrupts binding of human Mcl-1 to Bid peptide; Q07820; TR-FRET Mcl-1/Bid-Dy647 peptide binding, 1536-well; inhibition, % at 21.7 µM; actives 0.97% (n = 220,000);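 active = compounds that cut the binding signal by more than half at the single screening dose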;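 also: His-tagged Mcl-1 with europium anti-His antibody binding Bid BH3 peptide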
Target sequence (Q07820 whole entry, looked up): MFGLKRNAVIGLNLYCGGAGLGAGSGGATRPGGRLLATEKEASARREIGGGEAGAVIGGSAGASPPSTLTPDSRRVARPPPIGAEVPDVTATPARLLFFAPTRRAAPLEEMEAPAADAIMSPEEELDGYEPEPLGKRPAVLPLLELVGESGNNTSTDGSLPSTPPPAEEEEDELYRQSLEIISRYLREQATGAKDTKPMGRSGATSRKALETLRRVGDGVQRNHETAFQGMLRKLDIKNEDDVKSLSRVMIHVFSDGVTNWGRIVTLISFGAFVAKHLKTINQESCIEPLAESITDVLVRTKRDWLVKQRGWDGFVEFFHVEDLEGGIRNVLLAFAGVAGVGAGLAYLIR
MCL1 BIM primary = MCL1-BIM-BH3 interaction inhibition (human); GST-MCL1 / FITC-Bim-BH3 fluorescence polarization; actives 0.68% (n = 320,000); Q07820; inhibition, % at 10.9 µM;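 active = inhibition above the mean inhibition of all tested compounds plus 3 SD, set per campaign, cut at about 40% in these data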;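 also: higher means more loss of mP so more displacement of Bim peptide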
Mcl1 Noxa PPI = disrupts binding of human Mcl-1 to Noxa peptide. TR-FRET Mcl-1/Noxa peptide binding, 2 h. inhibition, % at 21.7 µM. actives 1.5% (n = 220,000);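 active = compounds that cut the protein-peptide binding signal by more than 50% relative to plate controls in a single-dose test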;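 also: His-tagged Mcl-1 with rhodamine Noxa BH3 peptide and terbium anti-His antibody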
Bim-Mcl-1 = disrupts Bim peptide binding to human Mcl-1. Q07820. Bead-based flow cytometry, Bim peptide-Mcl-1 binding. inhibition, % at 10 µM. actives 0.1% (n = 190,000); in the data active = inhibition above about 40%
BCLXL inh = Bcl-xL (human) inhibition. Q07817. GST-Bcl-xL / FITC-Bim BH3 peptide fluorescence polarization. inhibition, % at 10.9 µM. actives 0.7% (n = 320,000);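 active = inhibition above the mean of all tested compounds plus 3 SD, cutoff set per campaign, cut at about 30% in these data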;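 also: inhibitors lower millipolarization by displacing the labeled peptide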
Target sequence (Q07817 whole entry, looked up): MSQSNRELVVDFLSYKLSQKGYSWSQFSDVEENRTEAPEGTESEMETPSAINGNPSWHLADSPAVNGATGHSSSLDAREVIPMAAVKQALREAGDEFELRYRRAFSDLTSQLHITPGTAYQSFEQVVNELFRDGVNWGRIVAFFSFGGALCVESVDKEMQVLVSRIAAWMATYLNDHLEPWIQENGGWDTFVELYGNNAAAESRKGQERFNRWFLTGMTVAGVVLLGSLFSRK
Numbers stand for hits; n = inactive; x = no result shown. The list is not random: actives were taken first. Their share in the collection is about 2.3%.

SMILES | GLD-1 RNA inh | Mcl1-Bid inh | MCL1 BIM primary | Mcl1 Noxa PPI | Bim-Mcl-1 | BCLXL inh
O=C(NC1CCCCC1)c1sc(=S)n2c1[nH]c(=O)c1ccccc12 | n | n | n | 76 | n | n
O=C(/C=C/c1ccco1)Nc1ccc(N2CCCC2)cc1 | n | n | n | 64 | n | n
Cc1cc(NC(=O)CSc2nc(-c3ccc(F)cc3)cs2)no1 | n | n | n | 86 | n | n
C/C(=N/NC(=O)c1ccc(Cl)s1)c1ccc(NC(=O)COc2ccc(Cl)cc2)cc1 | n | 54.6 | n | n | n | n
O=C1CCCC2=C1C(c1ccc(O)c(O)c1)c1c(ccc3ncccc13)N2 (stereo unspecified) | n | n | 52 | 79 | n | 36
CC1CCc2c(nc3sc4c(c3c2N)CCCC4)C1 (stereo unspecified) | n | n | n | 54 | n | n
Cc1cccc(N=Cc2cc3c(cc2[N+](=O)[O-])OCO3)c1 | n | n | n | n | n | n
Cc1ccc(NC(=S)Nc2cccc(-c3n[nH]c(=S)o3)c2)cc1 | n | n | n | 59 | x | n
Cc1ccc2c(c1)c1c3n2CCCNC3CCC1 (stereo unspecified) | n | 63 | n | n | n | n
COc1ccc(C(=O)NC(=S)Nc2ccc(S(=O)(=O)Nc3cc(OC)ncn3)cc2)cc1 | n | x | n | x | x | n
Cc1cccc(-c2n[nH]c(=S)n2/N=C/c2ccc(C)s2)c1 | n | n | n | 69 | n | n
COc1ccccc1NC(C)=[N+](C)CCNS(=O)(=O)c1ccc(Cl)cc1 | n | x | n | x | x | n
O=C(Nc1nc2n(n1)C(c1ccccc1)C=C(c1ccccc1)N2)c1ccco1 (stereo unspecified) | n | n | 40 | n | n | n
Cc1ccc(S(=O)(=O)NC(C(=O)Oc2ccc3ccc(=O)oc3c2)c2ccccc2)cc1 (stereo unspecified) | n | n | n | n | n | n
Cc1noc(C(=O)N(C)c2ccccc2)c1Cl | n | x | n | x | x | n
CCNc1nc(NCC)n2c(SCC(=O)Nc3ccccc3C(F)(F)F)nnc2n1 | n | x | n | x | x | n
Clc1ccc(OCCN2CCCCC2)c(Cl)c1 | n | 75 | n | n | n | n
CC(/C=C1\SC(=S)N(NS(=O)(=O)c2ccc(C)cc2)C1=O)=C\c1ccccc1 | n | 66 | n | 94 | x | n
Cc1cccc(Nc2nnc(SC/C(O)=C(\C#N)c3nc4ccccc4[nH]3)s2)c1 | n | n | n | 51.5 | n | n
CCCCN(C)C(=O)c1coc(=O)c2ccccc12 | n | 94 | n | n | n | n
Cc1ccc(OCC(=O)NCc2ccco2)c([N+](=O)[O-])n1 | n | 80 | n | n | n | n
CCN(CC)c1ccc(C=Nc2cccnc2Cl)c(O)c1 | n | x | 51 | x | x | 44
CCOc1ccc(N2C(=O)/C(=C\c3ccc(O)c(OC)c3)S(=O)(=O)C2c2cccc([N+](=O)[O-])c2)cc1 (stereo unspecified) | n | n | n | 72 | n | n
O=[N+]([O-])c1ccc(-c2nc3ccc([N+](=O)[O-])cc3[nH]2)cc1 | n | 78 | n | 63 | n | n
O=C(Cc1cccs1)N=Nc1c(O)[nH]c2ccccc12 | n | n | n | n | x | n
SMILES | GLD-1 RNA inh | Mcl1-Bid inh | MCL1 BIM primary | Mcl1 Noxa PPI | Bim-Mcl-1 | BCLXL inh
Cc1ccc(NCC(=O)N/N=C/c2ccc(-c3cccc(C(F)(F)F)c3)o2)cc1 | n | n | n | n | n | n
CC(C)Oc1ccc(C(=O)N/N=C/c2ccc(-c3ccc(S(=O)(=O)Nc4ncccn4)cc3)o2)cc1 | n | n | n | 67 | n | n
Cc1nc(C)c(NC(=O)N2CCc3ccccc32)cc1NC(=O)N1CCc2ccccc21 | n | n | n | n | n | n
CCOC(=O)CSC1=NC(=O)/C(=C/c2ccc(Br)cc2)S1 | n | n | n | n | n | n
CCOc1ccc(-n2c(Cc3cc(=O)[nH]c(=O)[nH]3)nnc2SCC(=O)OC)cc1 | n | n | n | n | n | n
COc1cc(C(=O)NC(=S)Nc2csc(-c3ccc(F)cc3)n2)cc(OC)c1OC | n | n | n | n | x | n
C1=CC2c3ccccc3NC(c3ccncc3)C2C1 (stereo unspecified) | n | n | n | 78 | n | n
COC(=O)c1ccc(OC)c(OC)c1Cl | n | n | n | n | x | n
Cc1ccc(S(=O)(=O)N2CCCOC2CNC(=O)C(=O)NCc2ccc3c(c2)OCO3)cc1 (stereo unspecified) | n | x | n | x | x | n
Cc1c(NC(=O)Oc2ccccc2)sc(=S)n1C | n | n | n | n | n | n
Cc1c([N+](=O)[O-])c(C(=O)Nc2ccc3c(c2)OCCO3)nn1C | n | 73.3 | n | n | n | n
Nc1ccc2nc(-c3ccc(Cl)cc3)[nH]c2c1 | n | n | n | 85 | n | n
Cc1ncc(CO)c(/C=N/NC(=S)Nc2ccc(Cl)c(Cl)c2)c1O | n | n | n | 71 | n | n
COc1ccc(CC(=O)n2[nH]c(=O)c3ccccc3c2=O)cc1OC | n | n | n | n | x | n
COc1ccc(Nc2ncc(C(=O)N3CCN(c4ccc(F)cc4)CC3)c3ccccc23)cc1 | n | 99.2 | n | n | n | n
CCc1nc(Nc2ccc(N3CCN(C(C)=O)CC3)cc2)c2oc3ccccc3c2n1 | n | n | n | 85 | n | n
COCCN=c1scc(-c2ccccc2)n1/N=C/c1c[nH]c2ccccc12 | n | n | n | n | n | n
NC(=S)N/N=C1\CCOc2ccc(Cl)cc21 | n | n | n | n | x | n
Oc1ccc(N2CCN(c3ncnc4sc5c(c34)CCC5)CC2)cc1 | n | n | n | 74 | n | n
COc1ccc(N(Cc2cc3cc(OC)ccc3[nH]c2=O)C(=O)C2CCCO2)cc1 (stereo unspecified) | n | n | n | n | n | n
CCCC1c2ccc(C)n2CCN1C(=O)Nc1ccc(F)cc1 (stereo unspecified) | n | n | n | n | n | 46
Cc1ccccc1Nc1cc(C(=O)NCc2ccco2)c2ccccc2n1 | n | n | n | n | n | n
CCCCC[C@H](O)/C=C/[C@H]1C=CC(=O)[C@@H]1C/C=C\CCCC(=O)O | x | n | x | 69 | n | x
COCCCNc1ncnc2c1sc1nc(-c3ccco3)c3c(c12)CC(C)(C)OC3 | n | n | n | n | x | n
COc1ccc(C2C=C(c3ccc(Cl)cc3)Nc3nc(NC(C)=O)nn32)cc1 (stereo unspecified) | 119 | n | 158 | n | n | 139
SMILES | GLD-1 RNA inh | Mcl1-Bid inh | MCL1 BIM primary | Mcl1 Noxa PPI | Bim-Mcl-1 | BCLXL inh
CCOc1ccccc1N1CCN(CC(=O)Nc2cc(C)on2)CC1 | n | n | n | n | n | n
COc1cccc(/C=N/NC(=O)C(=O)N2CCCCCC2)c1O | n | x | n | x | x | n
O=C(CN1C(=O)S/C(=C/c2cccn2-c2ccc(O)cc2)C1=O)N1CCCC1 | n | x | n | x | x | n
O=C1NC2(CCCc3ccccc32)C(=O)N1CCOc1ccc(Br)cc1 (stereo unspecified) | n | n | n | n | n | n
COc1ccc(C(C)=O)cc1CN1C(=O)NC2(CCCCCCC2)C1=O | n | n | n | n | n | n
N=C(c1cccc([N+](=O)[O-])c1)N1CCCCCC1 | n | n | n | n | n | n

Bioassay records (PubChem BioAssay)
